Compound activity as filed in PubChem.
NS1 function inh: influenza NS1 inhibition; Potency, µM (series often up to 46.1 µM), without a hit: top-dose activity, positive = more growth; 0.4% of 270,000 active; calls by dose curve; note: potency is the fitted concentration of half-maximal effect; actives are rising curves; nearly all actives have a fitted effect of over 50% in size
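In this qHTS, NS1 from influenza A is expressed in budding yeast, where it slows growth. Cells are switched from glucose to 2% galactose medium (pH 6.0, -URA), treated with compound, and growth recovery is read at OD600.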
Cycloheximide cs: affects cycloheximide protein synthesis inhibition readout, counter-screen; cell reporter, cycloheximide protein synthesis inhibition counterscreen; max response, %; 12% of 300,000 active; in the data active = max response mostly above about 13%, no sharp cut-off; inactive = mostly below about 14%; note: read at 38.3 µM for the half of the compounds with a filed dose; 0% is about no effect
FBPA Giardia inh: blocks Giardia fructose-bisphosphate aldolase activity | A8B2U2 | AID 2451 | purified Giardia FBPA | Potency, µM (top dose mostly 59.6 µM), for inactives: at the top dose activity, negative = inhibition, hits mostly inhibitors | 0.71% of 290,000 active; note: potency is the fitted concentration of half-maximal effect; % is set by controls: 0 for no effect and ±100 for the full control effect; nearly all actives have a fitted effect of over 55% in size
Target sequence (A8B2U2 whole entry, looked up): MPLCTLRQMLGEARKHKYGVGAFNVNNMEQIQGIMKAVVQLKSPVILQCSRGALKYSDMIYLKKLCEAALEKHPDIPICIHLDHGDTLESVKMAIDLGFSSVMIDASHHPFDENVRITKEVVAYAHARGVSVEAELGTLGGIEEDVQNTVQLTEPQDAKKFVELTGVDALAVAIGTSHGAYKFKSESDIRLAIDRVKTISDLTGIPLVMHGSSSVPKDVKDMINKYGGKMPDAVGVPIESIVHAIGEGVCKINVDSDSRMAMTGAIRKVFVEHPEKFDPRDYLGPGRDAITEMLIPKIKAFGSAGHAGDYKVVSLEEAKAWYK
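Giardia FBPA (40 nM reagent) was preincubated 10 min at RT with compound (up to 57.5 uM final), then substrate plus GAPDH/TPI/NAD/arsenate coupling system with diaphorase/resazurin was added; resorufin fluorescence (525/598 nm) was read after 20 min.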
Shiga toxin inh: Shiga toxin inhibition; 9.2% of 290,000 active; AID 2315; inhibition, % at 38.7 µM; Vero cells, Shiga toxin protein synthesis inhibition reporter; in the data active = inhibition mostly above about 28%, no sharp cut-off; inactive = mostly below about 43%; note: 0% is about no effect
Pf growth 96h: P. falciparum growth inhibition at 96 hours; P. falciparum luciferase reporter growth, 96 h; Potency, µM (top dose mostly 28.7 µM), without a hit: at the highest dose activity change, negative = inhibition, actives largely listed as inhibitors; 6.9% of 320,000 active; note: potency is the fitted concentration of half-maximal effect; % is set by controls: 0 for no effect and ±100 for the full control effect
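Cell-based qHTS: luciferase-tagged P. falciparum in erythrocytes (2% hematocrit, 0.05% parasitemia final) incubated with compounds for 96 hours, 37 C, 5% CO2; luciferase detection reagent then added and luminescence measured.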
Pf growth 48h: inhibits P. falciparum growth in the first generation, 48 h; 5.9% of 310,000 active; Potency, µM (titrated, usually from 28.7 µM), for inactives: at the top dose activity change, negative = inhibition, hits mostly inhibitors; P. falciparum luciferase growth in erythrocytes, 48 h; note: potency is the fitted concentration of half-maximal effect; % is set by controls: 0 for no effect and ±100 for the full control effect
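Here the parasites carry a stable luciferase gene and grow inside erythrocytes in Albumax-based RPMI medium with compound for one erythrocytic cycle. Activity is scored as loss of luminescent signal.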
* marks the source's active call; other numbers are inactive results. In the library only some 21% were active in any assay of this set; here they are far more common. Unless noted, calls come from the whole dose curve; as a rule, active = well fitted curve in the direction sought with a large enough effect; inconclusive = small, poorly fitted or top-dose-only effect, or another doubt; inactive = no such curve, though single readings can be large; an effect the other way counts as inactive or inconclusive.

`O=C(c1cc2cc([N+](=O)[O-])ccc2s1)N1CCOCC1` gave Cycloheximide cs 10.0, FBPA Giardia inh 2.1%, Shiga toxin inh 11.3, Pf growth 96h 20.4% and Pf growth 48h 13.1%.
For Cc1ccc(NC(=O)Cn2nnc(C(=O)NCc3ccco3)c2N)cc1 the results were NS1 function inh 5.2%, Cycloheximide cs 1.6, FBPA Giardia inh -2.1%, Shiga toxin inh 2.2 and Pf growth 96h 0.0%.
For CC(C)(C)C(=O)NC1=NCCS1 the results were NS1 function inh 0.0%, Cycloheximide cs -2.0, FBPA Giardia inh -2.4%, Shiga toxin inh -16.4, Pf growth 96h 1.47µM* and Pf growth 48h 9.8%.
`CC(C)(C)C1=CC(=O)C(N2CCOCC2)=CC1=O` gave NS1 function inh -18.0%, Cycloheximide cs -3.3, FBPA Giardia inh 1.77µM*, Shiga toxin inh 26.6, Pf growth 96h 14.7µM* and Pf growth 48h 10.4µM*.
For COc1cc(C(=O)N2CCC(NC(=O)C(Cc3ccccc3)NC(C)=O)CC2)cc(OC)c1OC (configuration not stated) the results were NS1 function inh -4.2%, Cycloheximide cs -1.1, FBPA Giardia inh -0.2%, Shiga toxin inh 41.6, Pf growth 96h 11.7µM* and Pf growth 48h inconclusive.
For COc1cccc(CCc2nnc(CCC(=O)NC(C)Cc3cccs3)o2)c1 (configuration not stated) the results were NS1 function inh -3.7%, Cycloheximide cs 7.1, FBPA Giardia inh 9.7%, Shiga toxin inh 14.3, Pf growth 96h 4.4% and Pf growth 48h -2.7%.
`COc1cc(O)c(C(CCN2CCCC(C)C2)c2ccc3c(c2)OCO3)c(OC)c1` (configuration not stated) gave NS1 function inh -9.0%, Cycloheximide cs -8.5, FBPA Giardia inh inconclusive, Shiga toxin inh -5.3, Pf growth 96h 0.586µM* and Pf growth 48h 0.657µM*.
For Cc1[nH]n(-c2ccccc2)c(=O)c1/C=N/N(c1ccccc1)c1ccccc1 the results were NS1 function inh 10.3%, Cycloheximide cs -4.9, FBPA Giardia inh 11.7%, Shiga toxin inh 19.2, Pf growth 96h -19.7% and Pf growth 48h inconclusive.
Screening CC1CCC/C(=N\NC(=S)NCc2ccccc2)C1 (configuration not stated) returned NS1 function inh 6.0%, Cycloheximide cs -2.0, FBPA Giardia inh -16.3%, Shiga toxin inh 3.7 and Pf growth 96h inconclusive.
Screening O=C(NCc1ccccc1Cl)C(=O)NCC1OCCN1S(=O)(=O)c1cccs1 (configuration not stated) returned Cycloheximide cs 21.4*, FBPA Giardia inh -0.9%, Shiga toxin inh 27.9, Pf growth 96h -14.3% and Pf growth 48h -19.9%.
For Cc1cc(-c2ccc(C)c(S(=O)(=O)NCCCN3CCN(c4ccccc4)CC3)c2)on1 the results were NS1 function inh -5.7%, Cycloheximide cs -3.4, Shiga toxin inh -3.6, Pf growth 96h inconclusive and Pf growth 48h inconclusive.
O=S(=O)(Nc1cccc(-c2ccc(N3CCCCCC3)nn2)c1)c1ccc(F)cc1 was read as NS1 function inh 7.8%, Cycloheximide cs 42.7*, FBPA Giardia inh -4.1%, Shiga toxin inh 84.6*, Pf growth 96h -12.0% and Pf growth 48h 36.6%.
O=c1c2oc3ccccc3c2ncn1Cc1ccc(Cl)cc1 was read as Cycloheximide cs 9.1, FBPA Giardia inh -2.6%, Shiga toxin inh 5.1, Pf growth 96h 21.2% and Pf growth 48h 0.0%.
Screening CC1(C)CC(=O)c2cnc(NC3CC3)nc2C1 returned NS1 function inh 3.3%, Cycloheximide cs -1.9, FBPA Giardia inh -0.2%, Shiga toxin inh 49.4, Pf growth 96h inconclusive and Pf growth 48h 7.2%.
`COc1ccc(CNC(=O)C/C(C)=N/NC(=O)Cc2ccc(OC)cc2)cc1` gave NS1 function inh 16.8%, Cycloheximide cs -1.4, FBPA Giardia inh 1.3%, Shiga toxin inh -5.4, Pf growth 96h -1.6% and Pf growth 48h 11.3%.
For O=C(CCc1nnc(-c2ccccc2)o1)c1ccc(Cl)cc1 the results were NS1 function inh -6.9%, Cycloheximide cs 0.5, FBPA Giardia inh 4.4%, Shiga toxin inh 3.6, Pf growth 96h 33.9% and Pf growth 48h 39.2%.
For CN(C)CCc1c[nH]c2ccc(CC3COC(=O)N3)cc12 (configuration not stated) the results were FBPA Giardia inh 0.6%, Pf growth 96h -11.5% and Pf growth 48h -12.2%.
Screening CN(C(=O)c1ccc(NC(=O)Cc2ccc(NC(=O)C3CCCN(C(=O)C4CCCC4)C3)cc2)cc1)C1CC1 (configuration not stated) returned Pf growth 96h 11.7µM* and Pf growth 48h inconclusive.
For O=C(CC1SC(N2CCCCC2)=NC1=O)Nc1cccc(C(=O)NCc2ccc(F)cc2)c1 (configuration not stated) the results were Pf growth 96h inconclusive and Pf growth 48h -15.3%.
For CCN(CC)S(=O)(=O)c1cccc(NC(=O)c2cc(-c3cccs3)nn2-c2ccccc2)c1 the results were NS1 function inh inconclusive, Cycloheximide cs 2.7, FBPA Giardia inh -2.9%, Shiga toxin inh -3.1, Pf growth 96h 11.7µM* and Pf growth 48h -18.9%.
Screening S=C(Nc1ccc2c(c1)OCCO2)Nc1ccccc1Cl returned NS1 function inh -3.3%, Cycloheximide cs 32.7*, Shiga toxin inh 48.0*, Pf growth 96h -82.4% and Pf growth 48h 30.3%.
Screening COCCCN(C(=O)CC1OC(=O)c2ccccc21)c1c(N)n(Cc2ccccc2)c(=O)[nH]c1=O (configuration not stated) returned NS1 function inh 6.7%, Cycloheximide cs -1.3, FBPA Giardia inh 4.9%, Shiga toxin inh -8.7, Pf growth 96h inconclusive and Pf growth 48h 14.3%.
`CCOC(=O)c1ccccc1NC(=O)COC(=O)CN1C(=O)NC2(CCCC2)C1=O` gave NS1 function inh -3.3%, Cycloheximide cs -2.5, FBPA Giardia inh -0.9%, Shiga toxin inh -4.4, Pf growth 96h 1.9% and Pf growth 48h -15.2%.
O=C(Nc1cnn(C23CC4CC(CC(C4)C2)C3)c1)c1cnn2cccnc12 was read as NS1 function inh -33.4%, Cycloheximide cs 64.4*, FBPA Giardia inh -12.4%, Shiga toxin inh 89.8*, Pf growth 96h 15.9% and Pf growth 48h 82.1%.
CCn1c(SCC(=O)Nc2ccc(C(C)=O)cc2)nc2nc3c(cc2c1=O)CCCC3 was read as NS1 function inh 19.5%, Cycloheximide cs 26.5*, FBPA Giardia inh -0.4%, Shiga toxin inh 45.6*, Pf growth 96h inconclusive and Pf growth 48h inconclusive.
Screening O=C(CN1CCN(C(=O)CNC(=O)c2ccc3c(c2)OCO3)CC1)Nc1ccc(F)cc1 returned Pf growth 96h inconclusive and Pf growth 48h -17.8%.
Screening Clc1nc(Cl)nc(NCCC2=CCCCC2)n1 returned Cycloheximide cs 10.4, FBPA Giardia inh -16.9%, Shiga toxin inh 15.1, Pf growth 96h inconclusive and Pf growth 48h inconclusive.
